Results on seven compounds are retold here after PubChem BioAssay (Tox21).

Several values for one entry are separate records, joined by “and”; a condition that tells them apart may be missing. Equal values may be shown once. Inconclusive results are not listed. A structure can be active in one record and inactive in another. Activity calls are given as the source filed them. Unless noted, calls follow the shape of the dose curve; as a rule, active = well fitted curve in the direction sought with a large enough effect in the repeat runs; inconclusive = weak or mixed curves; inactive = no such curve, though single readings can be large; an effect the other way counts as inactive or inconclusive.

A short description of assay [1]: qHTS assay to identify small molecule agonists of the estrogen receptor alpha (ER-alpha) signaling pathway in the presence of an antagonist - cell viability counter screen (AID 1259386).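 Also: series mostly up to about 92 µM; cells exposed to compounds for 22 h at 37 °C before the viability read; nearly all actives have a fitted effect of over 30% in size.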 In a few lines:
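Cell viability in VM7Luc4E2 cells (endogenous full-length ER-alpha) measured by CellTiter-Fluor fluorescence in the same wells as the luciferase screen. Cells pre-cultured 5 days in charcoal-stripped serum, then treated 22 h with compounds at 15 concentrations plus 10.0nM ICI-182,780.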
On the technique in general: In qHTS, concentration-response curves come from the screen itself.

In assay [2] the target is Progesterone receptor (Homo sapiens) (UniProt P06401). Description: qHTS assay to identify small molecule agonists of the progesterone receptor (PR) signaling pathway (AID 1346784; calls by dose curve; also: nearly all actives have a fitted effect of over 30% in size). The method, boiled down:
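Reporter assay, GripTite PR-UAS-bla HEK 293T cells: 16 hr exposure to DMSO-dissolved compounds at 37C, 5% CO2, in steroid-depleted (2% charcoal-stripped FBS) medium; beta-lactamase measured by FRET fluorescence.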

Assay [3] shares this target. Briefly: qHTS assay to identify small molecule antagonists of the progesterone receptor (PR) signaling pathway (AID 1346795; active = well fitted inhibition curve with a large enough effect in the signal ratio in the repeat runs, not every such curve was filed as active; the % refers to the signal ratio). The method, boiled down:
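Stimulus R5020 at 1 nM final; cells HEK293T PR-UAS-bla; medium with 2% charcoal-stripped FBS; compound exposure 16 hr at 37C, 5% CO2; detection by FRET beta-lactamase substrate, 2 hr, room temperature.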

The nature of assay [4]: qHTS assay to identify small molecule antagonists of the progesterone receptor (PR) signaling pathway - cell viability counter screen (AID 1346798). Also: series mostly up to about 92 µM; nearly all actives have a fitted effect of over 50% in size. In a few lines: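 In the same plates used for the beta-lactamase readout, cell viability of compound- and R5020-treated PR-UAS-bla HEK293T cells (16 hr, 37C) was assessed by CellTiter-Glo luminescence.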
Assay [5] is described as follows: qHTS assay to identify small molecule agonists of the progesterone receptor (PR) signaling pathway - cell viability counter screen (AID 1346799; calls by dose curve; also: nearly all actives have a fitted effect of over 45% in size). In a few lines:
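Multiplexed viability read: CellTiter-Glo luminescence, 30 min RT, following LiveBLAzer FRET measurement on PR-UAS-bla HEK293T cells exposed to compounds 16 hr.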

Assay [6] can be described thus: qHTS assay to identify small molecule antagonists of the TGF-beta/Smad signaling pathway - cell viability counter screen (AID 1346824). Also: nearly all actives have a fitted effect of over 50% in size. In a few lines: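 Cytotoxicity counter-screen run in the same wells as the beta-lactamase Smad reporter read: CellTiter-Glo luminescence after 30 min at room temperature. HEK 293T SBE-bla cells had 5 hr compound exposure at 37 C with TGF-beta1 (0.25 ng/mL stock).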

The nature of assay [7]: qHTS assay to identify small molecule agonists of the TGF-beta/Smad signaling pathway - cell viability counter screen (AID 1346829). Also: top concentration of the series differs between compounds; nearly all actives have a fitted effect of over 45% in size. The method, boiled down:
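Compound-treated SBE-bla HEK 293T cells (5 hr, 37 C) were assessed for viability with CellTiter-Glo in parallel with the reporter read.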

The nature of assay [8]: qHTS assay to identify small molecule agonists of the TGF-beta/Smad signaling pathway (AID 1346859; active = well fitted activation curve with a large enough effect in the signal ratio in the repeat runs, not every such curve was filed as active; the % refers to the signal ratio; also: series mostly up to about 77 µM). The method, boiled down: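 Screening used HEK 293T SBE-bla cells at 4,000/well. Test agents: 5 hr, 37 C. Detection: FRET substrate, 2 hr RT, then excitation 405 nm with emissions at 460 and 530 nm.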
Assay [9] has as its target Thyrotropin-releasing hormone receptor (Homo sapiens) (UniProt P34981). Description: qHTS assay to identify small molecule agonists of the thyrotropin-releasing hormone receptor (TRHR) signaling pathway (AID 1346891; calls by dose curve; also: series mostly up to about 58 µM). In a few lines:
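Readout was intracellular calcium fluorescence in TRHR-Hek293 cells. Cells were incubated 18 h, dye-loaded 2 h at 37 °C, and treated with compound in agonist mode.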

The nature of assay [10]: Human pregnane X receptor (PXR) small molecule agonists, qHTS cell viability counter screen (AID 1346977). Also: nearly all actives have a fitted effect of over 50% in size. The method, boiled down:
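In each well, the PXR reporter HepG2 line was checked for viability: CellTiter-Fluor reagent added 23hr post-dosing, fluorescence read after 1hr incubation at 37C.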

Assay [11] in a line: Caspase-3/7 induction in CHO-K1 cells by small molecules, qHTS cell viability counter screen (AID 1346979). Also: nearly all actives have a fitted effect of over 35% in size. The method, boiled down: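 Following a 5hr settling period, CHO-K1 cells at 1,500 per well received DMSO-dissolved compounds. Cell viability was quantified 16hr later by CellTiter-Fluor fluorescence, measured after 1hr with reagent at 37C.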
A short description of assay [12]: Caspase-3/7 induction in CHO-K1 cells by small molecules, qHTS assay (AID 1346980). Also: nearly all actives have a fitted effect of over 15% in size. In a few lines: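 Luminescent Caspase-Glo 3/7 read (30min, room temperature) quantified apoptosis induction. Cells were wild-type CHO-K1, treated with compound for 17hr at 37 C and 5% CO2.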
The nature of assay [13]: Caspase-3/7 induction in HepG2 cells by small molecules, qHTS cell viability counter screen (AID 1346981). Also: series mostly up to about 92 µM; nearly all actives have a fitted effect of over 30% in size. In a few lines: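 Wild-type HepG2 cells, 2,000/well, settled 5 hr at 37 C, 5% CO2 before compound addition. Viability read by CellTiter-Fluor fluorescence, reagent added after 16 hr compound exposure, then 1 hr at 37C, in the same wells as the caspase read.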
The target of assay [14] is Nuclear receptor subfamily 1 group I member 2 (Homo sapiens) (UniProt O75469). Briefly: Human pregnane X receptor (PXR) small molecule agonists, qHTS assay (AID 1346982). Also: nearly all actives have a fitted effect of over 35% in size. Also: potency is read from the fitted curve at half-maximal effect. In a few lines: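 PXR-Luc HepG2 reporter cells (CYP3A4-driven luciferase) in 5% charcoal-stripped FBS medium, plated 5 h before compound addition, then treated 24 h at 37C. Luciferase read by ONE-Glo luminescence after 30 min at room temperature.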
Sequence of Nuclear receptor subfamily 1 group I member 2 (Homo sapiens) (O75469 whole entry, looked up): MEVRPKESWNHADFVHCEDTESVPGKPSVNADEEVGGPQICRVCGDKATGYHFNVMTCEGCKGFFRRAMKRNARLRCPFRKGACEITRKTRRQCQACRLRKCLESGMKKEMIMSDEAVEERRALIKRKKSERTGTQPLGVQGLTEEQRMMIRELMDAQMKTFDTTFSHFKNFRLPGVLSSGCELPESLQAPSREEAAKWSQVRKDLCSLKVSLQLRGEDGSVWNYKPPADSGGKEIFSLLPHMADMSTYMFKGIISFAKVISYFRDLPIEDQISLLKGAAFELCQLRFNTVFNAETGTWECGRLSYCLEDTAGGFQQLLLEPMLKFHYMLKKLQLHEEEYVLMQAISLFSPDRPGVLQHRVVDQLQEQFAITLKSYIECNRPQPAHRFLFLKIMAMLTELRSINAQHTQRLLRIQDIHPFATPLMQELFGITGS

Assay [15] has as its target Nuclear receptor subfamily 1 group I member 2 (Rattus norvegicus) (UniProt Q9R1A7). Briefly: Rat pregnane X receptor (rPXR) activation by small molecules, qHTS assay (AID 1346983). Also: nearly all actives have a fitted effect of over 20% in size. The note with it: rPXR luciferase reporter cells, One-Glo luminescence, 24 h; max activation: stronger effect = higher value. The method, boiled down:
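Luminescent readout (One-Glo luciferase, 30 min room temperature) followed 24 hr compound treatment at 37 C of rPXR cells plated 2,000 per well and preincubated 5hr; qHTS format with compounds delivered in DMSO.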

Assay [16] has as its target Nuclear receptor subfamily 1 group I member 2 (Homo sapiens) (UniProt O75469). Description: CYP3A4 induction through human pregnane X receptor (PXR) by small molecules, qHTS assay (AID 1346984). Also: nearly all actives have a fitted effect of over 40% in size. Also: potency is read from the fitted curve at half-maximal effect. In a few lines:
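DPX-2 HepG2 cells carrying a PXR response element and CYP3A4-promoter luciferase construct, treated with compounds 24 hr at 37C. Then P450-Glo CYP3A4 Luciferin-IPA substrate (3uM final) for 3 hr at 37C, One-Glo added, luminescence read.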

Assay [17] has the same target. Briefly: Human pregnane X receptor (PXR) activation by small molecules, qHTS assay (AID 1346985). Also: nearly all actives have a fitted effect of over 40% in size. The method, boiled down: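 DPX-2 cells (HepG2 co-transfected with a PXR response element and a CYP3A4-promoter luciferase construct) were seeded at 2,000 per well, rested 5 hr at 37C, then exposed to DMSO-dissolved compounds for 24 hr. Activation was read as luciferase luminescence.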

Assay [18] deals with Cytochrome P450 2D6 (Homo sapiens) (UniProt P10635). Description: Cytochrome P450 Family 2 Subfamily D Member 6 (CYP2D6) small molecule antagonists: luciferase reporter qHTS assay (AID 1671196). Also: nearly all actives have a fitted effect of over 50% in size. Also: potency is read from the fitted curve at half-maximal effect. The method, boiled down:
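Cell-free P450-Glo system: CYP2D6 with proluciferin substrate was pre-incubated with compound for 10 min, then reacted with NADPH regeneration for 1 h at room temperature. Luciferin product was detected after 20 min, and data were reported as relative luminescence units.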
For orientation: Reporter assays use an easily measured gene product as a stand-in for the process of interest.

The nature of assay [19]: Caspase-3/7 induction in HepG2 cells by small molecules, qHTS assay (AID 1346978). Also: nearly all actives have a fitted effect of over 15% in size. In a few lines:
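Caspase-3/7 induction was measured by Caspase-Glo 3/7 luminescence (30 min, room temperature) after a 17 hr compound exposure of wild-type HepG2 cells seeded at 2,000 per well and pre-incubated 5 hr.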
% is scaled to controls: 0 for no effect and ±100 for the full control effect.

Sequence of Cytochrome P450 2D6 (Homo sapiens) (P10635 whole entry, looked up): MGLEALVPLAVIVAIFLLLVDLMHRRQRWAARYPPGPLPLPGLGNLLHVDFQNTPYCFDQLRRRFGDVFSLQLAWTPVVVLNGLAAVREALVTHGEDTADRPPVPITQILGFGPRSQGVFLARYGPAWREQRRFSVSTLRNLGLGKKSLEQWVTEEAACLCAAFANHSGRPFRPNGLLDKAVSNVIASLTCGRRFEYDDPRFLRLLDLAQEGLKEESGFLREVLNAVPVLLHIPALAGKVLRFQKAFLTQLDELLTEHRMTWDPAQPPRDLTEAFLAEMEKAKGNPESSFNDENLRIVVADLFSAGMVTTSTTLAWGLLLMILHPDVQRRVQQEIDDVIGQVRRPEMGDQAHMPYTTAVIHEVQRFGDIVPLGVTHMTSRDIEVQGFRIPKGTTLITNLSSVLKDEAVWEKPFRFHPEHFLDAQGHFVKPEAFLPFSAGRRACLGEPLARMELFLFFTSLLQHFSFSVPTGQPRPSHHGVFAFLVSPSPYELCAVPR
Sequence of Thyrotropin-releasing hormone receptor (Homo sapiens) (P34981 whole entry, looked up): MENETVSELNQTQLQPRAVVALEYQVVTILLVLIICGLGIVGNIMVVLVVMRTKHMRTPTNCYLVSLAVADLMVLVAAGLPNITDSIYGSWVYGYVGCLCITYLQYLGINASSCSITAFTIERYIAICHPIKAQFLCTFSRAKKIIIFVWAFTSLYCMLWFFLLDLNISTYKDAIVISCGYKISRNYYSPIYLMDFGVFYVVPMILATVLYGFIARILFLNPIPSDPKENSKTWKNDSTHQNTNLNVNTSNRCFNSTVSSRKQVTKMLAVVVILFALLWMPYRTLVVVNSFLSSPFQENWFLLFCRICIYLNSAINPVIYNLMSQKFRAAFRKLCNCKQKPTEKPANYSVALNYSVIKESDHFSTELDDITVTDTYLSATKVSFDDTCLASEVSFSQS
Sequence of Progesterone receptor (Homo sapiens) (P06401 whole entry, looked up): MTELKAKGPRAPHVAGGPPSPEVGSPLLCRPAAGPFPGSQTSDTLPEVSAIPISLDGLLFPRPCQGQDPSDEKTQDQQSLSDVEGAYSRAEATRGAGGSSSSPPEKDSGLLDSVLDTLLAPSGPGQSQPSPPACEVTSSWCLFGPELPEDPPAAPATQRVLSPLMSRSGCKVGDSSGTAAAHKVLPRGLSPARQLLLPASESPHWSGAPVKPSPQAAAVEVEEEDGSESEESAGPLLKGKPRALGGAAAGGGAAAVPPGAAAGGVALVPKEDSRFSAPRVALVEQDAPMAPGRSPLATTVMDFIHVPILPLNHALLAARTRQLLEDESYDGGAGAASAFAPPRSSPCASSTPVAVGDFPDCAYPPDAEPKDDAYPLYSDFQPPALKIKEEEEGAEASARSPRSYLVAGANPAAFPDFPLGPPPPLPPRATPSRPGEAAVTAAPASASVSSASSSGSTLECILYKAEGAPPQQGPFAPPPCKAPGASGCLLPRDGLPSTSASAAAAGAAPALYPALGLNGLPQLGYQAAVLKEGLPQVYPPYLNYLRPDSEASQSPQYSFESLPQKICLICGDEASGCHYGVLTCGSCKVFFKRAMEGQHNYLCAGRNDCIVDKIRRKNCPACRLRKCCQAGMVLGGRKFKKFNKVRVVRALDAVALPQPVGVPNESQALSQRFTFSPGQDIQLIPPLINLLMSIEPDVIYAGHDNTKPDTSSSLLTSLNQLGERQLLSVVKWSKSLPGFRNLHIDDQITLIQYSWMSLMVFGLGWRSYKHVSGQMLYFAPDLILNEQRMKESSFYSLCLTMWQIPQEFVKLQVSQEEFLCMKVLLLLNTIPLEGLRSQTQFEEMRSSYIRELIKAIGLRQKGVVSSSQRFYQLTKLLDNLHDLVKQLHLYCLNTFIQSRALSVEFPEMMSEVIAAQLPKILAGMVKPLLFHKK
Sequence of Nuclear receptor subfamily 1 group I member 2 (Rattus norvegicus) (Q9R1A7 whole entry, looked up): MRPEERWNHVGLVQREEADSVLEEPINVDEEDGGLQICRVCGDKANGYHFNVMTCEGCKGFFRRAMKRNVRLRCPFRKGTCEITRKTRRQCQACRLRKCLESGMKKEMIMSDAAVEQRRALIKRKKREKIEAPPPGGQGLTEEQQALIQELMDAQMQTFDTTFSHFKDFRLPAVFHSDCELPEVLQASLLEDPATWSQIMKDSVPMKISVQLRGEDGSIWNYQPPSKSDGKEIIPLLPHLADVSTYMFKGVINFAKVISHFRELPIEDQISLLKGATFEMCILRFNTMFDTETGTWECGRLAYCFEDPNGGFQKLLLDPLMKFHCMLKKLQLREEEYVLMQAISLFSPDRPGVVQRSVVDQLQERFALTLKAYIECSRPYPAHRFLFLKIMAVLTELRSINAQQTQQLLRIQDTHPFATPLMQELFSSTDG

In the case of `COc1ccc(O)cc1`, the Potency entry in assay [1], in [2], in assay [3], in assay [4], in [5] and in [6] was “inactive” throughout. The Potency result in assay [7], in assay [9], in assay [10], in assay [11], in assay [13] and in [14] was “inactive” each time. The Potency entry in assay [16] and in assay [17] was “inactive” each time. Moreover, the result in assay [8] and in assay [12] was inactive. For the same compound, the max activation in [15] was -2.37% (inactive). Further, the Potency in [18] was 27.2 µM (active) and inactive.
With `CC(=O)/C=C/C1=C(C)CCCC1(C)C`, the Potency entry in assay [1], in assay [2], in assay [3], in assay [4], in assay [5] and in [6] was “inactive” in each case. Further, the Potency result in [7], in [9], in assay [10], in assay [11], in [13] and in [18] was “inactive” each time. Further, the compound was called inactive in assay [8] and in assay [12]. Also, the Potency in assay [14] was 55.5 µM (active) and 17.2 µM (active) and 21.7 µM (active).
For the compound `C=C(C)OC(C)=O`, the Potency result in [1], in assay [2], in assay [3], in assay [4], in assay [5] and in assay [6] was “inactive” each time. The Potency result in assay [7], in assay [9], in [10], in assay [11], in [13] and in assay [14] was “inactive” each time. Moreover, the outcome in [8] and in assay [12] was inactive. The Potency in [18] was 13 µM (active) and inactive.
On to `Cc1cccc2ccccc12`, for which the Potency result in assay [1], in [2], in assay [3], in assay [4], in [5] and in assay [6] was “inactive” each time. The Potency entry in assay [7], in [9], in assay [10], in assay [11], in assay [13] and in assay [14] was “inactive” throughout. The Potency entry in assay [18] was “inactive”. Besides, the result in [8] and in [12] was inactive.
Regarding `CN(C)C=O`, the Potency result in assay [1], in assay [2], in [3], in assay [4], in assay [5] and in assay [6] was “inactive” throughout. The Potency result in [7], in assay [9], in [10], in [19], in assay [11] and in assay [13] was “inactive” each time. Besides, the Potency result in assay [14] and in assay [18] was “inactive” each time. In addition, the compound was called inactive in assay [8] and in [12].
With `CCOCCO`, the Potency result in [1], in [2], in assay [3], in assay [4], in [5] and in assay [6] was “inactive” throughout. For the same compound, the Potency result in assay [7], in assay [9], in assay [10], in assay [11], in assay [13] and in assay [14] was “inactive” each time. In addition, in assay [18], the Potency entry was “inactive”. Further, the outcome in assay [8] and in assay [12] was inactive.
As to `N[C@@H](Cc1c[nH]c2ccc(O)cc12)C(=O)O`, the Potency entry in assay [1], in assay [2], in assay [3], in assay [4], in [5] and in assay [6] was “inactive” throughout. Besides, the Potency result in assay [7], in [9], in assay [10], in [19], in [11] and in [13] was “inactive” in each case. The Potency entry in assay [14] and in assay [17] was “inactive” throughout. In addition, the call in assay [8] and in assay [12] was inactive. Moreover, in assay [15], the max activation is -0.341% (inactive). Moreover, the figures for the Potency in [16] and in [18] were 4.47 µM (active) and 34.6 µM (active), respectively.
